ssDAF-12 act – S. stercoralis DAF-12 activation, primary screen; HEK293 ssDAF-12/GRIP1 lit1-tk-luc reporter, luminescence; % of 3 µM dafachronic acid response; activation, % at 6.8 µM; 1% of 370,000 active; AID 652126;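 active = activation above the mean over all tested compounds plus 3 SD, cut at about 0.9% in these data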;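 also: 0% = DMSO-only wells and 100% = 3 µM delta7-dafachronic acid wells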
DAX1 inh-1 – DAX1 (NR0B1) inhibition, primary screen; HEK293T StAR-luciferase reporter, SF-1/DAX-1 repression relief; inhibition, % at 6.8 µM; 1.1% of 370,000 active;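 active = inhibition above the mean over all tested compounds plus 3 SD, cut at about 3.6% in these data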;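 also: 0% = DAX-1 cells with DMSO and 100% = cells lacking DAX-1 with DMSO; higher inhibition means more luminescence from relief of DAX-1 repression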
hcDAF-12 act – H. contortus DAF-12 activation, primary screen. HEK293 hcDAF-12 lit1-tk-luc reporter, luminescence; 0% DMSO, 100% Δ7-dafachronic acid. activation, % at 6.8 µM. 1.4% of 370,000 active. AID 652067;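 active = activation above the mean of all tested compounds plus 3 SD, cut at about 5.5% in these data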;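 also: 100% = response to 3 µM Δ7-dafachronic acid high control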
hgDAF12 agonist – hgDAF-12 agonism, primary luciferase screen; HEK293 GAL4-hgDAF12 UAS-luciferase reporter, agonist luminescence; normalized to butyrate control; activation, % at 6.8 µM; 1.8% of 370,000 active; AID 687014;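 active = activation above a cutoff set at the mean of all screened compounds plus 3 SD, cut at about 10% in these data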;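 also: 0% = DMSO wells and 100% = sodium butyrate wells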
DAX1 inh-2 – inhibitors of human orphan nuclear receptor DAX1 (NR0B1); HEK293 Gal4-DAX1 luciferase reporter, luminescence; inhibition, % at 6.75 µM; 0.99% of 340,000 active; AID 504766;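 active = inhibition above the mean over all tested compounds plus 3 SD, cut at about 4.2% in these data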;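 also: 0% = DAX1-transfected cells with DMSO and 100% = empty-vector control cells with DMSO; inhibition shows as a rise in luminescence from relieved DAX1 repression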
Target sequence (P51843 207-470 limits assumed): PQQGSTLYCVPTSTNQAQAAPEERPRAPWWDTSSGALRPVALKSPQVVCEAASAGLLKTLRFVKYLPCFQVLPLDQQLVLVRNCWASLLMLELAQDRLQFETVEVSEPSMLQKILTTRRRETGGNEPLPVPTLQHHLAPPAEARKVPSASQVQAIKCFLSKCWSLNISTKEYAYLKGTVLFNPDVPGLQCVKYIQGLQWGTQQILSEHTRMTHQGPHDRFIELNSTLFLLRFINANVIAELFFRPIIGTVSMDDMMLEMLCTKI
AHR act – activates the human aryl hydrocarbon receptor; P35869; AHR-responsive luciferase reporter cells, luminescence; activation, % at 5 µM; 2.5% of 320,000 active; AID 2796; in the data active = activation above about 47%;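 also: 0% = vehicle wells and 100% = reference agonist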
DAX1 inh confirm – NR0B1 (human) inhibition, confirmation. shares compounds with DAX1 inh-1. HEK293T StAR-promoter luciferase reporter, SF-1/DAX-1 repression. inhibition, % at 6.8 µM. 87% of 2,400 active. AID 652134;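 active = inhibition above the average of every tested compound plus 3 SD, cut at about 3.8% in these data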;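 also: 0% = DAX-1 cells with DMSO and 100% = no DAX-1 control cells with DMSO; active compounds raise luminescence by relieving repression of the StAR reporter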
Target sequence (P51843 whole entry, looked up): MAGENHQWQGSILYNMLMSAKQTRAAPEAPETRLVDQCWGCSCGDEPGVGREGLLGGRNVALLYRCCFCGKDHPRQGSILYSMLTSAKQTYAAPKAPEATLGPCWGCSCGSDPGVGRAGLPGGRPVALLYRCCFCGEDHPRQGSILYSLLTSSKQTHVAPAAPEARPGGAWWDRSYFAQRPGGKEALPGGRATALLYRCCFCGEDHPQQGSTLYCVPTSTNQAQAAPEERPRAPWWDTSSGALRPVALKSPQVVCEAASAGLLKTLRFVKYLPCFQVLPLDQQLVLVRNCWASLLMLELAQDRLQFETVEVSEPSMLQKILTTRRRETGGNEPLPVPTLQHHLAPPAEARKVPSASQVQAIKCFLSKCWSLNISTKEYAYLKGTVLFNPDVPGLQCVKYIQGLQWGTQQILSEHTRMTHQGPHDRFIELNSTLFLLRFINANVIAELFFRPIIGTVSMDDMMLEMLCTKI
SF1 mutant ctr – counter-screen for DAX1 inhibitors: nonselective inhibitors with SF-1 AF2 mutant. AID 652136. 78% of 2,400 active. shares compounds with DAX1 inh-1. inhibition, % at 6.8 µM. HEK293 StAR-luciferase, luminescence;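 active = inhibition above the mean of all tested compounds plus 3 SD, cut at about 3% in these data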;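 also: 0% = DAX-1 transfected cells with DMSO and 100% = cells without DAX-1 with DMSO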
Active calls of the source: *; nt = no result shown. Hits are enriched below; roughly 5.7% of the tested compounds scored in any of these assays.

SMILES | ssDAF-12 act | DAX1 inh-1 | hcDAF-12 act | hgDAF12 agonist | DAX1 inh-2 | AHR act | DAX1 inh confirm | SF1 mutant ctr
O=[N+]([O-])c1ccc(Cl)c(S(=O)(=O)Nc2cccc(-c3ccc(N4CCOCC4)nn3)c2)c1 | -0.7 | 5.5* | 2.4 | 6.0 | -1.5 | -0.1 | 9.5* | 4.5*
Cc1ccnc(Nc2ccc(CCO)cc2)n1 | 0.0 | 4.8* | 4.2 | 11.4* | nt | nt | 9.5* | 5.6*
COC(=O)COc1ccc(C2NC(=O)NC(c3ccccc3)=C2C(C)=O)cc1Br (centres undefined) | -0.9 | 0.5 | -0.4 | -0.1 | -1.3 | -1.4 | nt | nt
Cc1ccc(N2C(=O)C3CCC(C)(C2=O)C3(C)C)cc1 (centres undefined) | -1.0 | 0.7 | -0.5 | 1.5 | 0.0 | -2.6 | nt | nt
COc1ccc(-n2c(=O)c(NC(=O)c3ccccc3)c3n(c2=S)CCCCC3)cc1 | -1.5 | 4.9* | -1.8 | 0.0 | 0.8 | 0.3 | -0.3 | -0.2
COc1ccc(OCC(=O)N/N=C(\C)c2cccs2)cc1 | -1.3 | 0.0 | -0.7 | 0.8 | 0.6 | 9.5 | nt | nt
N/C(CS(=O)(=O)c1ccccc1)=N\OC(=O)c1ccc(F)cc1 | -0.2 | 5.9* | 0.9 | 6.1 | 1.8 | 4.2 | 3.8* | 3.2*
CCOC(=O)c1c(C)[nH]c(N=Nc2cccc(C)c2)c1C | 0.8 | 4.6* | 2.4 | 9.6 | 2.2 | -0.9 | 8.8* | 3.9*
Cn1cccc1C(=O)NCC1COc2ccccc2O1 (centres undefined) | -0.7 | 4.7* | 3.1 | 7.1 | 1.6 | nt | 5.1* | 1.6
O=C(O)CC(NC(=O)C12CC3CC(CC(C3)C1)C2)c1cccc([N+](=O)[O-])c1 (centres undefined) | -1.2 | -0.1 | -1.2 | -1.1 | 0.8 | 1.9 | nt | nt
O=C(NCCc1ccccc1F)c1cc2ccccn2n1 | 0.8 | 5.0* | 4.2 | 13.1* | nt | nt | 15.7* | 5.2*
CSc1ccccc1NC(=S)Nc1cc(C)cc(C)c1 | -0.9 | -0.1 | -1.9 | 0.0 | -0.6 | 2.8 | nt | nt
Cc1ccc(CONC(=O)c2ccc(C)cc2)cc1 | 0.9 | 5.9* | 0.5 | 8.8 | 2.9 | -0.7 | 5.9* | 3.5*
Fc1ccc(NC(=S)Nc2cccc3cnccc23)cc1 | -0.7 | -1.5 | 2.6 | -6.5 | -0.8 | 10.6 | nt | nt
c1ccc(CCc2nc(-c3ccccc3)no2)cc1 | -0.7 | 0.7 | -0.7 | 4.6 | -0.2 | -4.6 | nt | nt
NS(=O)(=O)c1ccc(N/C=C/C(=O)c2ccc(Br)cc2)cc1 | 0.2 | 0.8 | 3.5 | 9.2 | -0.2 | 3.9 | nt | nt
O=C(c1ccc(-c2ccccc2Cl)o1)N1CCC1 | -0.1 | 5.1* | 1.1 | 8.3 | 0.8 | nt | 5.7* | 4.3*
Cc1ccc(C(=O)Nc2ccc3c(c2)OCCO3)cc1 | 0.3 | 1.2 | 0.8 | 9.4 | -4.2 | nt | nt | nt
CC(CN1CCCCC1)C(=O)NN (centres undefined) | -1.3 | 0.3 | -1.1 | -1.0 | 0.4 | 1.5 | nt | nt
COc1ccccc1-c1nnc2n1N=C(c1ccc(O)c(O)c1)CS2 | nt | nt | nt | nt | -0.1 | 15.4 | nt | nt
CCN(CC)CCCN(Cc1cc2cc(OC)ccc2[nH]c1=O)C(=O)Nc1ccccc1 | nt | nt | nt | nt | nt | 1.4 | nt | nt
C[C@H](Nc1ccc(C(F)(F)F)cc1[N+](=O)[O-])C(=O)O | -0.8 | -0.2 | 1.2 | 0.7 | 0.4 | 36.3 | nt | nt
CC(C)(C)n1nnnc1C(c1cc2cc3c(cc2[nH]c1=O)OCO3)N1CCN(c2ccccc2)CC1 (centres undefined) | -0.8 | 0.4 | 1.6 | 2.3 | 0.9 | 3.4 | nt | nt
COc1ccccc1-c1cc(C(=O)N2CCN(c3ccc(F)cc3)CC2)no1 | -0.7 | 0.4 | -1.2 | 1.7 | -0.4 | -0.5 | nt | nt
C[C@H](O)[C@@H]1C(=O)N2CCc3c([nH]c4ccccc34)[C@@H]2C[C@@H]1N(C)Cc1ccc(Cl)cc1 | -0.9 | 6.2* | 1.5 | 2.9 | 0.2 | nt | 0.5 | 0.2
SMILES | ssDAF-12 act | DAX1 inh-1 | hcDAF-12 act | hgDAF12 agonist | DAX1 inh-2 | AHR act | DAX1 inh confirm | SF1 mutant ctr
Cc1ccc(C)c(N2CCN(CC(=O)Nc3ccc([N+](=O)[O-])cc3C(=O)Nc3ccccc3F)CC2)c1 | -0.5 | 0.2 | -0.7 | 0.5 | 1.1 | 24.3 | nt | nt
O=C(NC1CCc2ccccc21)c1cc(COc2ccc(F)cc2Cl)on1 (centres undefined) | -1.2 | 0.1 | 0.7 | 0.6 | -1.1 | 2.0 | nt | nt
COc1ccc(C)c2sc(N(CCCN(C)C)C(=O)c3ccc(S(=O)(=O)N4CCc5ccccc5C4)cc3)nc12 | -0.9 | 5.2* | 0.8 | 3.9 | 0.8 | 15.3 | -1.0 | -2.0
O=C(Nc1ccc(N2CCCC2)cc1)c1ccccc1F | 0.1 | 4.5* | 4.8 | 12.7* | 0.4 | 7.4 | 7.1* | 3.5*
CCOC(CNC(=O)Cn1nc(Cc2ccncc2)c2ccccc2c1=O)OCC | -1.6 | 0.4 | -1.7 | -0.4 | 0.2 | -1.5 | nt | nt
COc1ccc(C(=O)NCCNC(=O)c2ccc(OC)cc2)cc1 | -1.7 | -0.3 | -2.5 | 2.1 | 0.4 | 4.4 | nt | nt
c1ccc(Cn2cc(CCOCc3ccccn3)c3ccccc32)cc1 | 0.9* | 4.9* | 2.3 | 8.7 | nt | nt | 2.4 | 1.6
CCn1c(=O)c(C(=O)NNC(=O)c2ccccc2Br)c(O)c2ccccc21 | -1.4 | 0.0 | -2.4 | 2.6 | 1.9 | 8.8 | nt | nt
CN(C(=O)c1ccc2c(Cl)c3c(nc2c1)CCC3)c1ccccc1 | -1.1 | 1.1 | -0.2 | 3.9 | 0.2 | 0.1 | nt | nt
CCCOC1CCCN(C(=O)c2cc(COc3c(F)cccc3F)on2)C1 (centres undefined) | -0.4 | 4.5* | 2.5 | 10.0 | 1.2 | 12.2 | 4.4* | 5.5*
O=c1oc2cc(O)ccc2cc1-c1ccccc1 | 0.6 | 3.5 | 2.7 | 6.2 | 1.5 | -0.7 | nt | nt
O=C(NCCc1ccccc1)c1cccc(S(=O)(=O)N2CCCCC2)c1 | -0.9 | -0.6 | -1.9 | -0.5 | 0.1 | 0.6 | nt | nt
CCOC(=O)c1c(C)[nH]c(C(=O)OCc2ccc(F)cc2)c1C | -0.6 | 5.7* | 2.6 | 7.9 | 2.7 | nt | 7.5* | 5.8*
O=C(NCCS(=O)(=O)NCCc1ccccc1)c1ccccc1 | -0.3 | 4.7* | 1.1 | 2.8 | 0.6 | 3.2 | 3.0 | 1.2
N#C/C(=N\Nc1cccc(F)c1)C(=N)N1CCCCCC1 | 1.7* | 6.8* | 4.8 | 12.5* | 7.0* | 27.5 | 18.6* | 8.6*
Cc1cnc(NC(=O)Nc2ccc(Cl)cc2)s1 | 0.0 | 6.0* | 5.8* | 8.2 | 3.7 | 11.8 | 14.4* | 6.8*
CC(C)C[C@H](NC(=O)c1nc[nH]c1C(=O)NC1CCN(C(=O)OC(C)(C)C)CC1)C(=O)OCc1ccccc1 | -1.6 | 0.1 | -1.2 | 2.0 | 0.2 | 4.5 | nt | nt
O=C(Nc1ccc(Cl)cc1)Nc1ccccc1C(=O)O | 0.2 | 5.3* | 4.2 | 10.2 | -1.9 | -0.4 | 9.0* | 4.0*
COCCCNc1ccn2nc(-c3ccccc3)cc2n1 | 1.0* | 6.5* | 6.3* | 9.7 | nt | nt | 14.7* | 5.0*

Screens (PubChem)
